# The campaign covered roughly 5,500 compounds. About 2,000 (36%) were called active. Another 18% or so got no clear call; they are omitted. Some of the results follow. Values without a mark were called inactive. Cut-off read from the data, not from the text of the source: active = normalized growth mostly below about 0.91 (no sharp cut-off); inconclusive = no clear call, values can overlap the other calls; inactive = mostly above about 0.92.
# Assay: chemical genetic growth profiling, strain panel (AID 1159580);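 note: tested at 20 µM; growth read once vehicle control cultures reached saturation at 30 °C; 1 = growth at the plate median or of vehicle wells; lower values mean less growth of the strain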
# Details: growth OD
# [1] = S. cerevisiae deletion strains, locus YAL013W, strain DEP1, stronger effect = lower value
# [2] = S. cerevisiae deletion strains, locus YAL040C, strain CLN3, stronger effect = lower value
# [3] = S. cerevisiae deletion strains, locus YCL061C, strain MRC1 (second series), stronger effect = lower value
# [4] = S. cerevisiae deletion strains, locus YDR150W, strain NUM1, stronger effect = lower value
# [5] = S. cerevisiae deletion strains, locus YDR363W, strain ESC2, stronger effect = lower value
# [6] = S. cerevisiae deletion strains, locus YER002W, strain NOP16, stronger effect = lower value
# [7] = S. cerevisiae deletion strains, locus YJR075W, strain HOC1, stronger effect = lower value
# [8] = S. cerevisiae deletion strains, locus YMR263W, strain SAP30, stronger effect = lower value
# [9] = S. cerevisiae deletion strains, locus YNL128W, strain TEP1, stronger effect = lower value
# [10] = S. cerevisiae deletion strains, locus YNL175C, strain NOP13, stronger effect = lower value
# [11] = S. cerevisiae deletion strains, locus YNL197C, strain WHI3, stronger effect = lower value
# [12] = S. cerevisiae deletion strains, locus YNL224C, strain SQS1, stronger effect = lower value
# [13] = S. cerevisiae deletion strains, locus YNL322C, strain KRE1, stronger effect = lower value
# [14] = S. cerevisiae deletion strains, locus YOR083W, strain WHI5 (second series), stronger effect = lower value
# [15] = S. cerevisiae deletion strains, locus YPL241C, strain CIN2, stronger effect = lower value
# [16] = S. cerevisiae deletion strains, locus YNL153C, strain GIM3, stronger effect = lower value
# [17] = S. cerevisiae deletion strains, locus YGR078C, strain PAC10, stronger effect = lower value
# [18] = S. cerevisiae deletion strains, locus YMR307W, strain GAS1, stronger effect = lower value
# [19] = S. cerevisiae deletion strains, locus YBR229C, strain ROT2, stronger effect = lower value
# [20] = S. cerevisiae deletion strains, locus YCL061C, strain MRC1, stronger effect = lower value
# [21] = S. cerevisiae deletion strains, locus YDL101C, strain DUN1, stronger effect = lower value
# [22] = S. cerevisiae deletion strains, locus YEL061C, strain CIN8, stronger effect = lower value
# [23] = S. cerevisiae deletion strains, locus YHR030C, strain SLT2, stronger effect = lower value
# [24] = S. cerevisiae deletion strains, locus YHR087W, strain rtc3, stronger effect = lower value
# [25] = S. cerevisiae deletion strains, locus YJR043C, strain POL32, stronger effect = lower value
# [26] = S. cerevisiae deletion strains, locus YLR039C, strain RIC1, stronger effect = lower value
# [27] = S. cerevisiae deletion strains, locus YLR058C, strain SHM2 (second series), stronger effect = lower value
# [28] = S. cerevisiae deletion strains, locus YLR085C, strain ARP6, stronger effect = lower value
# [29] = S. cerevisiae deletion strains, locus YLR262C, strain YPT6, stronger effect = lower value
# [30] = S. cerevisiae deletion strains, locus YML094W, strain GIM5, stronger effect = lower value
# [31] = S. cerevisiae deletion strains, locus YMR219W, strain ESC1, stronger effect = lower value
# [32] = S. cerevisiae deletion strains, locus YNL298W, strain CLA4 (second series), stronger effect = lower value
# [33] = S. cerevisiae deletion strains, locus YNR030W, strain Alg12, stronger effect = lower value
# [34] = S. cerevisiae deletion strains, locus YPL055C, strain LGE1, stronger effect = lower value
# [35] = S. cerevisiae deletion strains, locus YPR135W, strain CTF4, stronger effect = lower value
structure (smiles),measurement,setting,value
COc1cc2c(cc1C(F)(F)F)N(C(=O)Nc1cc(F)cc(-c3cccnc3)c1)CC2,normalized growth,[1],1.01
same,normalized growth,[2],1.08
same,normalized growth,[3],1
same,normalized growth,[4],1.02
same,normalized growth,[5],1
same,normalized growth,[6],1.05
same,normalized growth,[7],1.11 [resistant] (active)
same,normalized growth,[8],1.01
same,normalized growth,[9],1.05
same,normalized growth,[10],1.01
same,normalized growth,[11],1.01
same,normalized growth,[12],1.02
same,normalized growth,[13],1.01
same,normalized growth,[14],0.9
same,normalized growth,[15],1.01
CN1CCc2cc(NC(=O)Nc3cccnc3)ccc21,normalized growth,[2],0.994
same,normalized growth,[3],0.996
same,normalized growth,[6],0.996
same,normalized growth,"S. cerevisiae deletion strains, locus YGR229C, strain SMI1, stronger effect = lower value",0.988
same,normalized growth,[9],0.994
same,normalized growth,[16],1.01
same,normalized growth,[10],1.01
same,normalized growth,[11],0.992
same,normalized growth,[12],1.03
same,normalized growth,[14],0.977
Cn1ccc2cc3c(cc21)CCN3C(=O)Nc1cccnc1,normalized growth,[1],0.995
same,normalized growth,[2],1
same,normalized growth,[3],1.01
same,normalized growth,[4],0.992
same,normalized growth,[5],0.999
same,normalized growth,[6],0.999
same,normalized growth,[17],0.998
same,normalized growth,[18],1.01
same,normalized growth,[16],0.976
same,normalized growth,[10],0.981
same,normalized growth,[11],1
same,normalized growth,[12],0.989
same,normalized growth,[13],1.01
same,normalized growth,[14],0.969
c1ccc(C2CC2)c(OCC2=NCCN2)c1,normalized growth,[2],1.05
same,normalized growth,[3],1.01
same,normalized growth,[4],1
same,normalized growth,[5],1.02
same,normalized growth,[6],0.98
same,normalized growth,[17],1.01
same,normalized growth,[8],1.01
same,normalized growth,[10],0.994
same,normalized growth,[11],0.984
same,normalized growth,[12],0.994
same,normalized growth,[13],0.999
same,normalized growth,[14],1.02
same,normalized growth,[15],1.01
O=C1c2cccc3c(SCCO)ccc(c23)C(=O)N1CCc1ccccn1,normalized growth,[1],0.999
same,normalized growth,[19],0.997
same,normalized growth,[20],1
same,normalized growth,[21],1.09
same,normalized growth,"S. cerevisiae deletion strains, locus YDL134C, strain PPH21, stronger effect = lower value",1.01
same,normalized growth,[4],1.02
same,normalized growth,[22],1
same,normalized growth,[17],1.01
same,normalized growth,[23],0.903
same,normalized growth,[24],1
same,normalized growth,"S. cerevisiae deletion strains, locus YJL187C, strain SWE1, stronger effect = lower value",0.845 (active)
same,normalized growth,[25],0.994
same,normalized growth,[7],0.984
same,normalized growth,[26],1
same,normalized growth,[27],0.991
same,normalized growth,[28],0.948
same,normalized growth,[29],1
same,normalized growth,[30],1.01
same,normalized growth,[31],0.995
same,normalized growth,[8],1.01
same,normalized growth,[9],1
same,normalized growth,[16],0.995
same,normalized growth,[32],0.993
same,normalized growth,[13],0.996
same,normalized growth,[33],0.989
same,normalized growth,[34],1.03
same,normalized growth,[15],0.989
same,normalized growth,[35],0.907
O=C1CNC(=S)N1CCc1ccccn1,normalized growth,[1],0.992
same,normalized growth,[19],0.987
same,normalized growth,[20],0.99
same,normalized growth,[21],0.978
same,normalized growth,[4],0.994
same,normalized growth,[22],0.999
same,normalized growth,[17],0.987
same,normalized growth,[23],0.951
same,normalized growth,[24],0.992
same,normalized growth,[25],0.991
same,normalized growth,[7],1.01
same,normalized growth,[26],0.973
same,normalized growth,[27],0.979
same,normalized growth,[28],1.02
same,normalized growth,[29],0.962
same,normalized growth,[30],0.945
same,normalized growth,[31],0.993
same,normalized growth,[8],1
same,normalized growth,[18],1.08
same,normalized growth,[16],1.01
same,normalized growth,[32],0.966
same,normalized growth,[13],0.983
same,normalized growth,[33],0.98
same,normalized growth,"S. cerevisiae deletion strains, locus YOL006C, strain TOP1, stronger effect = lower value",0.997
same,normalized growth,[34],0.998
same,normalized growth,[15],1.03
same,normalized growth,[35],0.914
same,normalized growth,"S. cerevisiae strains, strain wild type, stronger effect = lower value",0.969

# — PubChem BioAssay AID1159580 (chemical genetic matrix, 2015)
